In PubChem BioAssay AID1021 (Emory University Molecular Libraries Screening Center, 2008):
Several values for one entry are separate records, joined by “and”; a condition that tells them apart may be missing. Identical values can stand only once. Among all 220,000 compounds or so, about 2,100 (0.95%) were called active.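 How the source made its calls: active means compounds that cut the binding signal by more than half at the single screening dose; inactive means the rest.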 For the sample, actives were picked, then their nearest neighbours and some compounds at random. Some compounds were tested as several samples or in several runs, with calls that do not always agree.

These compounds were tested against Induced myeloid leukemia cell differentiation protein Mcl-1 (Homo sapiens) (UniProt Q07820) (assay: Mcl-1/Bid binding inhibitors, primary screen, biochemical, TR-FRET, 1536-well (AID 1021;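 further: His-tagged Mcl-1 with europium anti-His antibody binding Bid BH3 peptide; 0% = Mcl-1 plus peptide wells and 100% = peptide-only wells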)). Conditions: TR-FRET Mcl-1/Bid-Dy647 peptide binding, at 21.7 µM, stronger effect = higher value.
Induced myeloid leukemia cell differentiation protein Mcl-1 (Homo sapiens), sequence (Q07820 whole entry, looked up): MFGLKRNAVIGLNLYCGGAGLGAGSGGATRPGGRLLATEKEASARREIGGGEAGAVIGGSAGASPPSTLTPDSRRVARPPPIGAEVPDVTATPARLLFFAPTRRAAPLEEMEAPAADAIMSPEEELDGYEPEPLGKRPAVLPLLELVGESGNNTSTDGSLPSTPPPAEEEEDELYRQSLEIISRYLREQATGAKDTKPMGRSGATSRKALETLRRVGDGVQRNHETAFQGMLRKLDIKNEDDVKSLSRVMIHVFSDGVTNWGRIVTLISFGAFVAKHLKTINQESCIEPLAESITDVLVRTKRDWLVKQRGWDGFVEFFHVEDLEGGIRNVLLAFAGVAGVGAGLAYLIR
With CC(=O)Oc1cccc(N2C(=O)C3CC=C(Cl)CC3C2=O)c1 (stereo unspecified) the inhibition was -19.4% (inactive). With Fc1ccc(NC(=S)N2CCc3[nH]c4ccccc4c3C2)cc1 the inhibition was -6.12% (inactive). With C=CCn1c(COc2ccccc2)nnc1SCC(=O)NCC(=O)OCC the inhibition was -8.17% (inactive). In the case of Cc1ccccc1CCN(CC(=O)NC1CCCCC1)C(=O)c1csnn1, the inhibition is reported as -16.2% (inactive). For Cc1ccc(-c2cc(C(=O)NCc3cn(C)nc3C)c3cc(Br)ccc3n2)cc1, the inhibition was 57.4% (active). In the case of O=c1c2ccccc2nc(CSc2nnnn2-c2ccccc2)n1-c1ccccc1, the inhibition is reported as 67% (active). In the case of COc1ccc2nc(NC(=O)NC3CCCCC3)sc2c1, the inhibition is reported as -6.76% (inactive). In the case of COc1ccccc1C1CCN(c2ccc([N+](=O)[O-])cn2)CC1, the inhibition is reported as -13.5% (inactive). O=C(COC(=O)c1cccc(Br)c1)Nc1cccc2c1C(=O)c1ccccc1C2=O was tested, and the inhibition was 8.65% (inactive). In the case of CNS(=O)(=O)c1ccc(N2CCCC2=O)c([N+](=O)[O-])c1, the inhibition is reported as -4.05% (inactive). In the case of O=C(NC1CCCCC1)N1CCc2[nH]c3ccccc3c2C1, the inhibition is reported as -16.1% (inactive). For O=C(Cn1c[n+](CC(=O)c2ccc([N+](=O)[O-])cc2)cn1)c1ccc([N+](=O)[O-])cc1, the inhibition was -21.7% (inactive) and -16.6% (inactive). In the case of CN(Cc1ccccn1)Cc1nc(-c2ccc(Cl)cc2)no1, the inhibition is reported as 3.34% (inactive). For COc1ccccc1C(=O)Nc1ccc(OCc2nnc3c4ccccc4c(C)nn23)cc1, the inhibition was 59.8% (active). With OCC1(Cc2ccccc2C(F)(F)F)CCN(Cc2cccc3cnccc23)CC1 the inhibition was -14.6% (inactive). In the case of CC(C)n1c(=S)[nH]c2cc(C(F)(F)F)ccc21, the inhibition is reported as -33.7% (inactive). With Cc1ccccc1CN(c1ccc(C(=O)NCC2CCCO2)cc1)S(C)(=O)=O (stereo unspecified) the inhibition was -0.03% (inactive). With CC(Sc1nc2cc(Cl)ccc2s1)C(=O)Nc1ccc2c(c1)OCO2 (stereo unspecified) the inhibition was -1.87% (inactive). With O=C(NCCCn1ccnc1)C(=O)NCC1OCCN1S(=O)(=O)c1cc(F)ccc1F (stereo unspecified) the inhibition was -20.9% (inactive). In the case of CC(OC(=O)c1ccc(NS(=O)(=O)c2ccc3[nH]c(=O)[nH]c3c2)cc1)C(=O)Nc1cccc(Cl)c1Cl (stereo unspecified), the inhibition is reported as -92.2% (inactive). For CC(Sc1nnc2c(n1)C1CCC2(C)C1(C)C)C(=O)Nc1ccccc1 (stereo unspecified), the inhibition was 66.7% (active). With Cc1cc(C)c(C2C3=C(Nc4c2c(C)nn4-c2ccccn2)c2ccccc2C3=O)c(C)c1 (stereo unspecified) the inhibition was -27.1% (inactive). For O=C(Oc1cccnc1)c1cc2ccccc2oc1=O, the inhibition was 19.8% (inactive). For COc1c(C=O)c(CCN(C)C(=O)c2ccc(F)cc2)cc2c1OCO2, the inhibition was 0.65% (inactive). CC1(C)CC(=O)C=C(Nc2ccccc2)C1 was tested, and the inhibition was -54% (inactive). O=C(CN1CCOCC1)N/N=C/c1ccc(-c2ccc(Br)cc2)o1 was tested, and the inhibition was -11.9% (inactive). In the case of COc1ccc2nc(Nc3nc4ccc(NC(C)=O)cc4s3)sc2c1, the inhibition is reported as 72.8% (active). Clc1ccccc1CSc1nnc(-c2ccco2)c(-c2ccco2)n1 was tested, and the inhibition was 99.3% (active). In the case of COCCN(CCOC)c1nc(N)c2c(N)nc3c(c2c1C#N)CC(=O)N3Cc1ccc(Cl)cc1, the inhibition is reported as 54.2% (active). For CC(=O)c1nnn(-c2ccc(Cl)cc2C#N)c1C, the inhibition was 1.84% (inactive). CCN(CC)c1ccc(S(=O)(=O)N2CCOCC2)cc1NC(=O)CSc1cccc[n+]1[O-] was tested, and the inhibition was -69% (inactive). For Cc1nn(-c2ccccc2)c2c1C(c1cccc([N+](=O)[O-])c1)N(c1ccccc1)C(=O)N2 (stereo unspecified), the inhibition was -12.3% (inactive). In the case of CCNCCC(=O)N1c2ccccc2Sc2ccc(NC(=O)OCC)cc21, the inhibition is reported as -12.2% (inactive). In the case of CN(c1ccccc1)S(=O)(=O)c1ccc(Cl)c(C(=O)OCC(=O)NCc2ccco2)c1, the inhibition is reported as -33.3% (inactive). In the case of O=C(O)C(NS(=O)(=O)c1cccc2nsnc12)c1ccccc1 (stereo unspecified), the inhibition is reported as -3.92% (inactive). For CNC1(c2nnnn2-c2c(C)cccc2C)CCOC(C)(C)C1 (stereo unspecified), the inhibition was -15.5% (inactive). In the case of O=C(CN1CCN(Cc2ccccc2)CC1)NC(c1ccccc1)c1ccccc1, the inhibition is reported as 26.9% (inactive). For CC(C)n1c(=O)[nH]c2cc(C(=O)Nc3ccccc3)ccc21, the inhibition was -10.9% (inactive). For O=C(O)CC1(CC(=O)Nc2cccc(C(F)(F)F)c2)CCCC1, the inhibition was -7.96% (inactive). CCc1ccnc(NS(=O)(=O)c2ccc3c(c2)OCCO3)c1 was tested, and the inhibition was -5.34% (inactive). With Cc1ccc(NC(=O)c2nc[nH]c2C(=O)N[C@@H](CCCCNC(=O)OC(C)(C)C)C(=O)OC(C)(C)C)cc1 the inhibition was -46.2% (inactive). For CCOC(=O)c1cc2c(=O)[nH]c(C(Cl)(Cl)Cl)nc2o1, the inhibition was 52% (active). COc1cc(OC)cc(C(=O)Nc2ccc(S(=O)(=O)Nc3cc(C)on3)cc2)c1 was tested, and the inhibition was -2.64% (inactive). With COc1ccc(OC)c(Nc2nc3ccccc3n3cnnc23)c1 the inhibition was -7.62% (inactive). CCCCc1nnc(NC(=O)CSc2nc(N)cc(=O)[nH]2)s1 was tested, and the inhibition was -5.95% (inactive). With CCNC(=O)NC(=O)C(C)OC(=O)C1CCN(S(=O)(=O)c2ccccc2F)CC1 (stereo unspecified) the inhibition was -21.6% (inactive). O=[N+]([O-])c1cccc(C2=NCCS2)c1 was tested, and the inhibition was -9.78% (inactive). COc1cccc(NC(=O)C2c3cc(OC)c(OC)cc3C(=O)N(C)C2c2cccnc2)c1 (stereo unspecified) was tested, and the inhibition was 84.2% (active). O=S(=O)(c1cccc(-c2nnc(SC(F)F)n2-c2ccccc2)c1)N1CCCCC1 was tested, and the inhibition was 91.8% (active). In the case of Cc1cc(C)nc(Nc2ncn[nH]2)n1, the inhibition is reported as -30% (inactive). In the case of CN(C)CCCO/N=C(\c1ccccc1)c1ccncc1, the inhibition is reported as 54.2% (active). With O=C(Nc1ccccc1)c1ccc2c(c1)OCO2 the inhibition was 1.56% (inactive). In the case of CCn1cc(C(=O)NCc2ccc3c(c2)OCO3)c2cc(OC)c(OC)cc2c1=O, the inhibition is reported as 38.8% (inactive). With CC(=O)Nc1cccc(/C(C)=N/NC(=O)c2ccccc2Cl)c1 the inhibition was -9.47% (inactive). CCCC/S(C)=N/S(=O)(=O)c1ccc(C)cc1 (stereo unspecified) was tested, and the inhibition was 4.25% (inactive). CC(C)C[C@H](CO)Nc1nc(N(C)c2cccc(Cl)c2)c2ncn(C(C)C)c2n1 was tested, and the inhibition was -56.4% (inactive). Nc1nnnn1CC(=O)N/N=C/c1ccc(-c2cccc(Cl)c2)o1 was tested, and the inhibition was -8.79% (inactive). With O=S(=O)(/N=C(/Nc1ccccn1)c1ccccc1)c1ccc(Cl)cc1 the inhibition was -22.6% (inactive). In the case of O=C(NCc1ccc2c(c1)OCO2)c1sccc1Br, the inhibition is reported as -8.46% (inactive). For Cc1ccc(N2CCN(C3=NC(=O)/C(=C\c4cccs4)S3)CC2)cc1, the inhibition was 97.7% (active). With Cn1nc(C(F)(F)F)c(-c2ccc(F)cc2)c1NC(=O)CSCC(=O)O the inhibition was -12.6% (inactive). In the case of Cc1c(C=O)c2ccccc2n1CC(=O)O, the inhibition is reported as -7.49% (inactive). In the case of CCCCCCCCCCCCC(NC(C)=O)(C(=O)OCC)C(=O)OCC, the inhibition is reported as 1.76% (inactive). For Cc1ccc(C2C3=C(Nc4[nH]n(-c5ccccc5)c(=O)c42)c2ccccc2C3=O)cc1 (stereo unspecified), the inhibition was 84.6% (active). With O=C(O)c1ccc(NS(=O)(=O)c2cccc3nsnc23)cc1 the inhibition was 101% (active). CC1(C)CC(=O)C(C=NCCN2CCN(C(=S)Nc3cccc(Cl)c3)CC2)=C(O)C1 was tested, and the inhibition was -49.6% (inactive). For O=C(N/N=C/c1ccc([N+](=O)[O-])o1)c1cccc(S(=O)(=O)N2CCOCC2)c1, the inhibition was -61.1% (inactive). For COC(=O)NNC1=CC(=O)CC(C)(C)C1, the inhibition was -13.6% (inactive). With COc1ccccc1-n1cn[nH]c1=S the inhibition was -143% (inactive). For O=C(O)CC1S/C(=N\N=C/c2ccccc2O)N(c2ccc(O)cc2)C1=O (stereo unspecified), the inhibition was -24.9% (inactive). CCOC(=O)c1c(NC(=S)Nc2ccccc2C)sc2c1CCC2 was tested, and the inhibition was -25.3% (inactive). In the case of CCOc1ccc(N=C2SC(C(=O)O)CC(=O)N2C)cc1 (stereo unspecified), the inhibition is reported as 3.39% (inactive). O=[N+]([O-])c1cccc(Nc2c3ccccc3nc3ccccc23)c1 was tested, and the inhibition was -10.4% (inactive). For COc1ccc(CN2CCCC(CNC(=O)c3ccc(F)cc3)C2)cc1OC (stereo unspecified), the inhibition was -22.9% (inactive). Cc1ccc2[nH]c3c(=O)n(Cc4ccccn4)cnc3c2c1 was tested, and the inhibition was 14.7% (inactive). With Cc1nn(-c2ccccc2)c2c1C(c1ccc(F)cc1)C(C#N)=C(N)O2 (stereo unspecified) the inhibition was -9.94% (inactive). For Nc1nnn(CC(=O)N/N=C/c2ccccc2)n1, the inhibition was -50.3% (inactive). COC(=O)N(NC(=O)C(O)(C(C)C)C(C)C)c1ccccc1 was tested, and the inhibition was -9.27% (inactive). In the case of CNC(=S)N1CCN(c2ccccn2)CC1, the inhibition is reported as -63.9% (inactive). For CCOc1ccc(N=C2NC(=O)S/C2=C\c2ccc(O)cc2)cc1, the inhibition was 85.2% (active). Cn1c2ccccc2c2cc(/C=C(\NC(=O)c3ccccc3)C(=O)NCC(=O)O)ccc21 was tested, and the inhibition was -1.08% (inactive). For Cc1ccc(C(=O)OC2=CC(=O)CC(C)(C)C2)cc1, the inhibition was 89.4% (active). For CC(=O)Nc1ccc(N2C(=O)C3C4CC(=O)C(c5ccccc54)C3C2=O)cc1 (stereo unspecified), the inhibition was -11.5% (inactive). With O=C(NC1CC1)C1=C[C@H](c2c[nH]c3ccccc23)C[C@H](OCc2ccc(CO)cc2)O1 the inhibition was -70.3% (inactive). Cc1ccc(S(=O)(=O)/N=C(/Nc2ccccn2)c2ccc(Cl)cc2)cc1 was tested, and the inhibition was 1% (inactive). Cc1c(C(=O)Nc2ccccc2)sc2nc3n(c(=O)c12)CCCCC3 was tested, and the inhibition was -9.14% (inactive). In the case of CCOC(=O)C(NC(=O)CC(C)C)(Nc1sc2c(c1C(N)=O)CCCC2)C(F)(F)F (stereo unspecified), the inhibition is reported as -1.21% (inactive). With O=[N+]([O-])c1cc(Br)c(O)c(/C=N/Nc2nc3ccccc3s2)c1 the inhibition was 85.8% (active). In the case of O=C(O)/C=C/c1cn(Cc2ccccc2)nc1-c1cccs1, the inhibition is reported as -0.35% (inactive). Cc1cc(N2CCN(c3ccccc3)CC2)nc(N2CCOCC2)n1 was tested, and the inhibition was -98.4% (inactive). For Nc1nc(SCc2ccccc2Cl)n[nH]1, the inhibition was -6.93% (inactive). In the case of COc1ccc(CCN(C)C(=O)C2CCCN(Cc3ccc(OC)c(OC)c3)C2)cc1OC (stereo unspecified), the inhibition is reported as -22.7% (inactive) and 54.1% (active). With COCCCNCC(=O)Nc1sc(C)c(C)c1C(=O)OC the inhibition was 63.5% (active). For O=C(O)CSc1nnc(-c2ccc3c(c2)OCO3)n1-c1ccccc1, the inhibition was -2.66% (inactive). With O=C(O)CCn1cc(/C=C/C(=O)c2ccc(Cl)cc2)c(-c2cccc(Br)c2)n1 the inhibition was 69.2% (active). With Cc1nccc(-c2ccc(-n3c(C)ccc3C)cc2)n1 the inhibition was 6.3% (inactive).
